# Bioassay records: PubChem BioAssay, several laboratories
# PrPC surface inh: inhibitors of human cell surface prion protein PrPC, primary screen, cell-based, TR-FRET; Major prion protein (Homo sapiens), P04156; TR-FRET read-out; inhibition, % at 13.8 µM; 0.43% of 370,000 active; in the data active = inhibition above about 24%
# FadD28 binding: inhibitors of FadD28 bisubstrate probe binding, primary screen, biochemical, fluorescence polarization, single point; 0.22% of 360,000 active; inhibition, % at 12.5 µM; Mycobacterium tuberculosis FadD28 fatty-acid-AMP ligase; AID 588549, 2011; in the data active = inhibition above about 8.5%, passing the limit was not always enough
# Rv3671c protease: Rv3671c serine protease inhibitors, primary screen, biochemical, fluorescence polarization, M. tuberculosis H37Rv; inhibition, % at 5.96 µM; 0.048% of 320,000 active; in the data active = inhibition above about 38%;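 note: extracellular domain of Rv3671c used as enzyme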
# Target sequence (P9WHR9 whole entry, looked up, the tested form may be a part): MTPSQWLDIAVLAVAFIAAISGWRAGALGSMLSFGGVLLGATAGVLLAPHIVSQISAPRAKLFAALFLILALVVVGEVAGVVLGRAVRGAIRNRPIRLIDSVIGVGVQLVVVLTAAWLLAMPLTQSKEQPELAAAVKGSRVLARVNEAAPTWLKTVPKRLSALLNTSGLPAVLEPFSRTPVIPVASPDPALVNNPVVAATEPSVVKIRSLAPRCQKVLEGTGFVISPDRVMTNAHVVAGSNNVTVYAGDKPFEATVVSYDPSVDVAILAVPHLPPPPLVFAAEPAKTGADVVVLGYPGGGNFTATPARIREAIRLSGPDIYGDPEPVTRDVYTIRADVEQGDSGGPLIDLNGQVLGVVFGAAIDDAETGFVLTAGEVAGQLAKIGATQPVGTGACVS
# PriA SSB inh: inhibitors of Klebsiella pneumoniae PriA binding to SSB C-terminal tail, primary screen, biochemical, AlphaScreen | PriA–SSB C-terminal tail interaction (Klebsiella pneumoniae) | AlphaScreen SSBct-PriA binding, biotinylated peptide | inhibition, % at 33 µM | 0.6% of 430,000 active | AID 1272365, 2023; in the data active = inhibition mostly above about 37%, no sharp cut-off; inactive = mostly below about 20%
# UGM FP inh: M. tuberculosis UGM enzyme inhibitors, primary screen, biochemical, fluorescence polarization, single point; UDP-galactopyranose mutase (Mycobacterium tuberculosis (strain ATCC 25618 / H37Rv)), …; purified UGM, fluorescence polarization probe displacement; inhibition, % at 10 µM; 0.06% of 320,000 active; AID 504406, 2011; in the data active = inhibition above about 10%, passing the limit was not always enough
# PrP 5UTR inh: inhibition of PrP 5' UTR reporter expression | cell-based PrP 5' UTR mRNA reporter, plate reader | 0.35% of 340,000 active | inhibition, % (concentration not given with the values); in the data active = inhibition above about 52%
# A number is an active result; i = inactive; nt = no result given; ! = not confirmed by another sample. The list is not random: actives were taken first. Their share in the collection is about 1.2%.
SMILES,PrPC surface inh,FadD28 binding,Rv3671c protease,PriA SSB inh,UGM FP inh,PrP 5UTR inh
O=C(NCCC1=CCCCC1)C(=O)NCC1OCCCN1S(=O)(=O)c1cccs1 (centres undefined),nt,nt,nt,i,nt,nt
Oc1cc(Nc2ccncc2)cc2cccnc12,i,i,i,104,i,i
O=C1c2ccccc2CN1CCNC(=S)NC1CCCCC1,i,i,i,i,i,68
Cn1cccc1-c1cc(C(=O)NN=Cc2ccccc2Cl)[nH]n1,nt,nt,nt,40,nt,nt
Nc1ccccc1N=Nc1ccccc1N,i,i,i,82.9,i,i
CSc1nccc(-c2nn(-c3ccc(Cl)cc3)ccc2=O)n1,nt,nt,nt,53,nt,nt
COC(=O)c1ccc(-c2noc(CN3CCCC(CNC(C)=O)C3)n2)cc1 (centres undefined),i,i,i,i,i,58
Cc1csc(NC(=O)C2CCCCN2S(=O)(=O)c2ccccc2)n1 (centres undefined),i,i,i,i,i,i
NS(=O)(=O)c1ccc(CCNC(=O)CSc2ccc3ccccc3c2)cc1,i,i,i,i,i,i
COc1ccc(OC)c2sc(N(CCCn3ccnc3)C(=O)c3ccco3)nc12,nt,nt,nt,59,nt,nt
CN(CC(=O)Nc1ccc(-n2nnn(C)c2=O)cc1)S(C)(=O)=O,nt,nt,nt,i,nt,nt
Cc1cc(C(=O)COc2cccc3cccnc23)c(C)n1C,i,i,i,i,16,i
CN(C)c1ccc(CCCNS(=O)(=O)c2ccc3c(c2)OCCO3)cc1,nt,nt,nt,i,nt,nt
O=C(O)CCNc1ccc(NCCC(=O)O)c2c1C(=O)c1ccccc1C2=O,i,10,i,i,i,i
Cc1ccc(C)c(S(=O)(=O)Nc2ccc(C(=O)N3CCC(Cc4ccccc4)CC3)cc2)c1,nt,nt,nt,i,nt,nt
O=C(CSC1CCCC1)Nc1ccc(CC(=O)NC2CC2)cc1,nt,nt,nt,i,nt,nt
CC(C)CN(C(=O)c1cc([N+](=O)[O-])cc([N+](=O)[O-])c1)C1CCS(=O)(=O)C1 (centres undefined),i,i,i,i,i,i
Cc1cccc(NC(=O)CN2C(=O)S/C(=C\c3cccn3-c3cccc(C(=O)O)c3)C2=O)c1,i,62,i,i,i,i
Cc1cc2cc(CNC(=O)CC(c3ccccc3)c3ccccc3)ccc2[nH]1,nt,nt,nt,i,nt,nt
O=S(=O)(NNc1nc(-c2ccccc2)c2cc(Cl)ccc2n1)c1ccccc1,nt,nt,nt,i,nt,nt
O=C(Cn1cnc2ccccc2c1=O)N1CCC(n2ccnn2)CC1,nt,nt,nt,i,nt,nt
COc1ccccc1CNc1nc(NCc2ccccc2OC)c2sccc2n1,i,i,nt,nt,nt,nt
O=C(COc1ccc(Cl)cc1)Nc1cnc(N2CCOCC2)nc1,nt,nt,nt,i,nt,nt
COc1ccc(OC)c2sc(N(CCCn3ccnc3)C(=O)COc3ccccc3)nc12,nt,nt,nt,73.0,nt,nt
CCCCCCC(NC(=O)c1ccc(C)cc1)C(=O)O (centres undefined),i,i,nt,57,nt,i
SMILES,PrPC surface inh,FadD28 binding,Rv3671c protease,PriA SSB inh,UGM FP inh,PrP 5UTR inh
CSc1ccccc1C(=O)Nc1nc(-c2ccccn2)cs1,nt,nt,nt,106,nt,nt
CCOC(=O)c1cc(-c2ccc(/C=C3/C(=O)NC(=O)C(C#N)=C3C)o2)ccc1Cl,i,15,i,i,i,i
CC(C)(C)c1ccc(C(=O)NCc2n[nH]c(=S)n2-c2ccc(Cl)c(Cl)c2)cc1,nt,nt,nt,i,nt,nt
O=C(/C=C/c1ccccc1)NC(NC(=S)Nc1cccc(Cl)c1)C(Cl)(Cl)Cl (centres undefined),i,i,i,i,i,79
CCC1C2CC3C4N(C)c5ccccc5C45CC(C2C5O)N3C1O (centres undefined),i,i,nt,nt,nt,nt
N#C/C(=C(/O)c1cccc(F)c1)c1nc2ccccc2s1,i,i,i,i,i,i
COC(=O)CSc1ccc2nnc(-c3ccccn3)n2n1,nt,nt,nt,77,nt,nt
O=C(NN1C(=O)/C(=C/c2cc([N+](=O)[O-])ccc2O)SC1=S)c1ccccc1O,nt,nt,51.7,nt,i,nt
COc1ccc(N2CCN(c3oc(-c4ccc(C)cc4)nc3C#N)CC2)cc1,nt,nt,nt,i,nt,nt
O=C(CSc1cccc2cccnc12)Nc1cc(C(=O)O)cc(C(=O)O)c1,i,i,i,75,i,i
COc1ccc(C(=O)NC(=S)Nc2cccc(S(=O)(=O)N3CCOCC3)c2)cc1,i,i,i,i,i,i
O=C(NCCn1ccnc1-c1ncccn1)C1CC(=O)N(c2ccc(F)cc2)C1 (centres undefined),nt,nt,nt,116,nt,nt
CCSc1ccc(C(=O)Nc2nccs2)cc1,nt,nt,nt,64,nt,nt
COc1ccc(CC2(C)OC(c3ccc([N+](=O)[O-])cc3)=NN2C(C)=O)cc1 (centres undefined),i,i,i,45,i,i
CC1CCCC(C)N1C(=C(Cl)Cl)C(=C1SCCS1)[N+](=O)[O-] (centres undefined),i,16,i,i,i,i
CCC(NC(=O)c1ccccc1NC(=O)c1ccccc1)C(=O)OC (centres undefined),i,i,i,52.0,i,i
Cc1ccc(N=Nc2c(C)nn(-c3ccccc3)c2N)cc1[N+](=O)[O-],nt,nt,nt,68,nt,nt
Fc1cccc(Cl)c1Cn1c(CN2CCCC2)nc2ccccc21,nt,nt,nt,i,nt,nt
Cc1ccccc1/C=C1\SC(=S)N(N=Cc2cc([N+](=O)[O-])ccc2O)C1=O,nt,nt,nt,i,nt,nt
Cn1nnc2c(=O)n(CC(=O)NC3CCCCC3)cnc21,nt,nt,nt,i,nt,nt
Cc1cccc(N2C(=O)c3cccc4c(N)ccc(c34)C2=O)c1,i,i,i,i,39,i
CCCCCCCCn1c(NS(=O)(=O)c2ccccc2)c(S(=O)(=O)c2ccc(C)cc2)c2nc3ccccc3nc21,nt,nt,nt,i,nt,nt
O=[N+]([O-])c1ccc(N2CCCCC2)cc1O,nt,nt,nt,74,nt,nt
OCc1ccc(-c2nn(Cc3ccccc3)c3ccccc23)o1,i,i,i,41.5,i,i
CCN1C(=O)c2cccc3c(Cl)ccc(c23)C1=O,i,i,i,i,i,i
SMILES,PrPC surface inh,FadD28 binding,Rv3671c protease,PriA SSB inh,UGM FP inh,PrP 5UTR inh
Cc1nnc(NC(=O)CSc2ncnc3c2oc2ccccc23)s1,nt,nt,nt,i,nt,nt
C=CCn1nc([N+](=O)[O-])nc1Sc1cccc2cccnc12,nt,i,i,102,i,i
Cc1nn(-c2ccccc2)c(N)c1N=Nc1cccc(S(=O)(=O)N2CCOCC2)c1,i,i,i,47!,i,i
Cc1c(C)n2c3c(=O)n(CC(=O)c4ccc(Cl)cc4)c(=O)n(C)c3nc2n1C,nt,nt,nt,i,nt,nt
COCC(C)NC(=O)CSc1nc2cc(S(=O)(=O)N3CCCCC3)ccc2o1 (centres undefined),i,i,i,i,i,i
CCn1c(C)cc(/C=C2\NC(=O)N(CC(=O)Nc3ccc(F)cc3)C2=O)c1C,i,i,i,i,i,i
O=[N+]([O-])c1ccc(Nc2ccccc2)c2nonc12,i,i,i,i,i,i
COc1ccccc1-c1nnc(C2CCN(S(=O)(=O)c3ccc(F)cc3)CC2)s1,nt,nt,nt,i,nt,nt
O=S(=O)(c1ccccc1)N1CCC(c2ccccn2)C1 (centres undefined),nt,nt,nt,40,nt,nt
